Active and inactive are the calls of the source. The calls were made as follows: active = hit-call score of the fitted dose curve at least 0.9, where 1 is the maximum; inactive = score below 0.9.
Columns and labels:
[1] = read-out: Tissue plasminogen activator (tPA), PLAT (gene 5327); assay: BSK_BE3C_tPA: BioMAP Diversity Plus: BE3C Assay for Tissue plasminogen activator (tPA) Biomarker Activity (AID 2283041); conditions: primary human bronchial epithelial cells; actives raise or lower the signal;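 also: tPA level quantified by ELISA one day after compound addition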
Summary of the method: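 Primary human bronchial epithelial cells in the BE3C system, exposed to compound for 24 h. tPA was quantified by ELISA; DMSO served as baseline, with gain or loss of signal fitted. Cytotoxicity checked in parallel cultures by SRB total-protein staining.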

[2] = read-out: Interleukin-8 (IL8), CXCL8 (gene 3576); assay: BSK_CASM3C_IL8: BioMAP Diversity Plus: CASM3C Assay for Interleukin-8 (IL8) Biomarker Activity (AID 2283042); conditions: primary human coronary artery smooth muscle cells; actives raise or lower the signal;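 also: IL-8 protein level quantified by ELISA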
[3] = read-out: Human Leukocyte Antigen - DR isotype (HLADR), HLA-DRA (gene 3122); assay: BSK_CASM3C_HLADR: BioMAP Diversity Plus: CASM3C Assay for Human Leukocyte Antigen - DR isotype (HLADR) Biomarker Activity (AID 2283043); conditions: primary human coronary artery smooth muscle cells; actives raise or lower the signal;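 also: cell-surface HLA-DR protein level quantified by ELISA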
[4] = read-out: Macrophage colony-stimulating factor (MCSF), CSF1 (gene 1435); assay: BSK_CASM3C_MCSF: BioMAP Diversity Plus: CASM3C Assay for Macrophage colony-stimulating factor (MCSF) Biomarker Activity (AID 2283044); conditions: primary human coronary artery smooth muscle cells; actives raise or lower the signal;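 also: M-CSF protein amount quantified by ELISA after 24 h exposure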
[5] = read-out: Low-density lipoprotein receptor (LDLR), LDLR (gene 3949); assay: BSK_CASM3C_LDLR: BioMAP Diversity Plus: CASM3C Assay for Low-density lipoprotein receptor (LDLR) Biomarker Activity (AID 2283045); conditions: primary human coronary artery smooth muscle cells; actives raise or lower the signal;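 also: LDLR protein level on the cell surface quantified by ELISA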
[6] = read-out: Monocyte Chemoattractant Protein-1 (MCP1), CCL2 (gene 6347); assay: BSK_CASM3C_MCP1: BioMAP Diversity Plus: CASM3C Assay for Monocyte Chemoattractant Protein-1 (MCP1) Biomarker Activity (AID 2283046); conditions: primary human coronary artery smooth muscle cells; actives raise or lower the signal;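 also: MCP-1 level quantified by ELISA 24 h after dosing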
[7] = BSK_CASM3C_Proliferation: Cell Proliferation Assessment in the BioMAP Diversity Plus: CASM3C Assay (AID 2283047); conditions: primary human coronary artery smooth muscle cells;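 also: sulforhodamine B total protein stain as relative cell number at 560 nm; sub-confluent cells exposed 48 h before staining; fitted both ways against DMSO so gain or loss of cell number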
[8] = read-out: Monokine induced gamma interferon (MIG), CXCL9 (gene 4283); assay: BSK_CASM3C_MIG: BioMAP Diversity Plus: CASM3C Assay for Monokine induced gamma interferon (MIG) Biomarker Activity (AID 2283048); conditions: primary human coronary artery smooth muscle cells; actives raise or lower the signal;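 also: MIG protein level measured by ELISA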
[9] = read-out: serum amyloid A (SAA), SAA1 (gene 6288); assay: BSK_CASM3C_SAA: BioMAP Diversity Plus: CASM3C Assay for serum amyloid A (SAA) Biomarker Activity (AID 2283049); conditions: primary human coronary artery smooth muscle cells; actives raise or lower the signal;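 also: SAA protein level quantified by ELISA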
[10] = BSK_CASM3C_SRB: Viability Assessment in the BioMAP Diversity Plus: CASM3C Assay (AID 2283050); conditions: primary human coronary artery smooth muscle cells
[11] = read-out: Thrombomodulin, THBD (gene 7056); assay: BSK_CASM3C_Thrombomodulin: BioMAP Diversity Plus: CASM3C Assay for Thrombomodulin Biomarker Activity (AID 2283051); conditions: primary human coronary artery smooth muscle cells; actives raise or lower the signal;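 also: thrombomodulin protein level measured by ELISA 24 h after dosing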
[12] = read-out: Tissue Factor, F3 (gene 2152); assay: BSK_CASM3C_TissueFactor: BioMAP Diversity Plus: CASM3C Assay for Tissue Factor Biomarker Activity (AID 2283052); conditions: primary human coronary artery smooth muscle cells; actives raise or lower the signal;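 also: cell surface tissue factor protein level read by ELISA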
[13] = read-out: Interferon-gamma inducible Protein 10 (IP10), CXCL10 (gene 3627); assay: BSK_hDFCGF_IP10: BioMAP Diversity Plus: hDFCGF Assay for Interferon-gamma inducible Protein 10 (IP10) Biomarker Activity (AID 2283053); conditions: primary human foreskin fibroblasts; actives raise or lower the signal
Summary of the method: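 Primary human foreskin fibroblasts exposed to chemicals for 24 h. IP-10 measured by ELISA; changes fitted bidirectionally against DMSO baseline.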

[14] = read-out: Urokinase-type plasminogen activator receptor (uPAR), PLAUR (gene 5329); assay: BSK_CASM3C_uPAR: BioMAP Diversity Plus: CASM3C Assay for Urokinase-type plasminogen activator receptor (uPAR) Biomarker Activity (AID 2283054); conditions: primary human coronary artery smooth muscle cells; actives raise or lower the signal;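 also: cell-surface uPAR protein level quantified by ELISA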
[15] = read-out: Vascular cell adhesion molecule 1 (VCAM1), VCAM1 (gene 7412); assay: BSK_CASM3C_VCAM1: BioMAP Diversity Plus: CASM3C Assay for Vascular cell adhesion molecule 1 (VCAM1) Biomarker Activity (AID 2283055); conditions: primary human coronary artery smooth muscle cells; actives raise or lower the signal;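 also: VCAM-1 protein level quantified by ELISA on the cells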
[16] = read-out: Collagen III, COL3A1 (gene 1281); assay: BSK_hDFCGF_CollagenIII: BioMAP Diversity Plus: hDFCGF Assay for Collagen III Biomarker Activity (AID 2283056); conditions: primary human foreskin fibroblasts; actives raise or lower the signal
Summary of the method: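 Human foreskin primary fibroblasts were exposed to test chemicals for 24 h, after which collagen III was quantified by ELISA. Activity was fitted bidirectionally against DMSO as negative control and baseline.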

[17] = read-out: Epidermal growth factor receptor (EGFR), EGFR (gene 1956); assay: BSK_hDFCGF_EGFR: BioMAP Diversity Plus: hDFCGF Assay for Epidermal growth factor receptor (EGFR) Biomarker Activity (AID 2283057); conditions: primary human foreskin fibroblasts; actives raise or lower the signal
Summary of the method: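 Primary human foreskin fibroblasts (hDFCGF system), sampled 24 h after dosing; EGFR quantified by ELISA. Bidirectional fit relative to DMSO baseline; SRB total-protein staining in parallel cultures for cytotoxicity.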

[18] = read-out: Interleukin-8 (IL8), CXCL8 (gene 3576); assay: BSK_hDFCGF_IL8: BioMAP Diversity Plus: hDFCGF Assay for Interleukin-8 (IL8) Biomarker Activity (AID 2283058); conditions: primary human foreskin fibroblasts; actives raise or lower the signal
Summary of the method: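 hDFCGF human dermal fibroblasts; 24 h chemical exposure; IL-8 by ELISA; bidirectional curve fit vs DMSO baseline; gain or loss of signal scored.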

[19] = BSK_hDFCGF_Proliferation: Cell Proliferation Assessment in the BioMAP Diversity Plus: hDFCGF Assay (AID 2283059); conditions: primary human foreskin fibroblasts;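 also: curves fitted for both rise and fall of signal versus DMSO baseline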
Summary of the method: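 Steps: dose primary human dermal fibroblasts (foreskin); […] fix in 10% TCA; stain with 0.1% SRB; read 560 nm; fit gain or loss of signal against DMSO.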

[20] = read-out: Macrophage colony-stimulating factor (MCSF), CSF1 (gene 1435); assay: BSK_hDFCGF_MCSF: BioMAP Diversity Plus: hDFCGF Assay for Macrophage colony-stimulating factor (MCSF) Biomarker Activity (AID 2283060); conditions: primary human foreskin fibroblasts; actives raise or lower the signal
Summary of the method: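 Human foreskin primary fibroblasts were treated with test chemical for 24 h, and M-CSF was then measured by ELISA. Data were fitted bidirectionally against DMSO as the negative control and activity baseline.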

Measured: AC50

FC(F)C(F)(F)COCC1CO1 (stereo not given)
inactive: all assays above

COS(C)(=O)=O
inactive: all assays above

Nc1ccn([C@@H]2O[C@H](CO)[C@@H](O)[C@@H]2O)c(=O)n1
active: [7] 148 nM | [19] 615 nM
inactive: all other assays above

— PubChem BioAssay (EPA / NIEHS)
